Experimental data taken from the supplement of paper PMC10849652.
The full data set covers some 8,800 targets. This sample favours those with a hit. About 0.5% of all pairs of compound and target were hits.

Assays:
Assay in all cases: log2 fold change, soluble protein after heating vs DMSO (PISA); higher = thermal stabilisation; K562 lysate, 10 uM; active = over 0.2 and 3.5 SD of the protein, either way, in both replicates (recomputed)
[1] = compound: CC1=C(C(CC(=O)N1)C2=CC=C(C=C2)C(F)(F)F)C(=O)NC3=C(C=C4C(=C3)C=NN4)F
Method in brief: (§1)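 Values give the log-two fold change in thermal stability against solvent controls, from duplicates. Crude K562 extract at 1 mg/mL protein, made by dounce homogenisation in PBS pH 7.4 with 1 mM MgCl2, was treated with 10 μM compound for 30 min. After 3 min heating across 48°C-58°C, aliquots were pooled, adjusted to 0.5% NP-40 at 4°C and centrifuged at 21,000xg for 90 min. The supernatant was measured by TMTpro 16plex LC-MS/MS with channel sums equalised.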

[2] = compound: C=CC(=O)N1CCC[C@@H](n2nc(-c3ccc(Oc4ccccc4)cc3)c3c(N)ncnc32)C1 [ibrutinib]
Method in brief: as §1

[3] = compound: CC(C)(C)Cn1c(N)nc2ccc(-c3[nH]c(C(C)(C)C)nc3-c3ccc(F)cc3)nc21 [ralimetinib]
Method in brief: as §1

[4] = compound: CC(C)(O)CC(=O)NCCn1ccc2ncnc(Nc3ccc(Oc4cccc(C(F)(F)F)c4)c(Cl)c3)c21
Method in brief: as §1

[5] = compound: CC(C)C1=C2N=C(C=C(N2N=C1)NCC3=CC=CC=C3)NCCCCCCN
Method in brief: as §1

[6] = compound: CC1=C(C2=C(C=C1)C(=O)C3=CC=CC=C3N2CCCN)C
Method in brief: as §1

[7] = compound: CC1=C(C=C(C=C1)NC(=O)C2=CC(=CC=C2)C(C)(C)C#N)NC3=CC4=C(C=C3)N=CN(C4=O)C
Method in brief: as §1

[8] = compound: CC1=C(C=C(C=C1)NC(=O)C2=CC(=CC=C2)N(C)C)NC(=O)C3=CC=C(C=C3)O
Method in brief: as §1

[9] = compound: CCN(CCCOc1ccc2c(Nc3cc(CC(=O)Nc4cccc(F)c4)[nH]n3)ncnc2c1)CCOP(=O)(O)O [barasertib]
Method in brief: as §1

[10] = compound: CCn1c(C(=O)N(C2CC2)C2CC2)cc2c3c(ncn3C)c(Nc3cc(C)n(C)n3)nc21
Method in brief: as §1

[11] = compound: CCn1cc(-c2ccnc3[nH]c(-c4cccc(CN(C)C)c4)cc23)c(-c2ccc(NC(=O)N(C)C)cc2)n1
Method in brief: as §1

[12] = compound: CN1CCC(CNc2ccc3ncc(-c4cccc(OC(F)(F)F)c4)n3n2)CC1
Method in brief: as §1

[13] = compound: CN1CCN(CCOc2cc(OC3CCOCC3)c3c(Nc4c(Cl)ccc5c4OCO5)ncnc3c2)CC1 [saracatinib]
Method in brief: as §1

[14] = compound: CN1CCN(c2nc(C3=C(c4c[nH]c5ccccc45)C(=O)NC3=O)c3ccccc3n2)CC1 [sotrastaurin]
Method in brief: as §1

[15] = compound: CC(=O)c1cnc2ccc(-c3cc(Cl)c(O)c(Cl)c3)nc2c1N[C@H]1CC[C@H](CN(C)C)CC1
Method in brief: as §1

[16] = compound: CC1=CC=C(C=C1)SC2=C3C=C(SC3=CN=C2)C(=O)N
Method in brief: as §1

[17] = compound: CCCS(=O)(=O)Nc1ccc(F)c(C(=O)c2c[nH]c3ncc(Cl)cc23)c1F
Method in brief: as §1

[18] = compound: CC[C@@H]1C(=O)N(C)c2cnc(Nc3ccc(C(=O)NC4CCN(C)CC4)cc3OC)nc2N1C1CCCC1
Method in brief: as §1

[19] = compound: CC[C@@H]1C(=O)N(C)c2cnc(Nc3ccc(C(=O)N[C@H]4CC[C@H](N5CCN(CC6CC6)CC5)CC4)cc3OC)nc2N1C(C)C [volasertib]
Method in brief: as §1

[20] = compound: CCCS(=O)(=O)Nc1ccc(F)c(C(=O)c2c[nH]c3ncc(-c4ccc(Cl)cc4)cc23)c1F [vemurafenib]
Method in brief: as §1

Measured: log2 fold change

SNIP1 (UniProt Q8TAD8)
inactive: [1] -0.062

SNAPC2 (UniProt Q13487)
Sequence of UniProt Q13487 (Q13487 whole entry, looked up): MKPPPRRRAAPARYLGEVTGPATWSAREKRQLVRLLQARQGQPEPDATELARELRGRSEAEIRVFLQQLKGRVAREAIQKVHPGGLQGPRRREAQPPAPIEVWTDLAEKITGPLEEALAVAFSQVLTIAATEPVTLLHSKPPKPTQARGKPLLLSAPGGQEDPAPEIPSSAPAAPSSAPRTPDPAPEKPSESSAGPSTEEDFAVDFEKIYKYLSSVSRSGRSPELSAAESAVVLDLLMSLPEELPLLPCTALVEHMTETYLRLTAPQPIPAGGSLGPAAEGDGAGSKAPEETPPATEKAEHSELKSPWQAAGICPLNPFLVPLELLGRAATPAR
inactive: [2] 0.092 | [3] 0.002 | [4] -0.029 | [5] -0.032 | [1] -0.073 | [6] -0.071 | [7] -0.008 | [8] 0.011 | [9] -0.211 | [10] 0.04 | [11] 0.039 | [12] 0.048 | [13] 0.038 | [14] 0.154

SLCO4A1 (UniProt Q96BD0)
inactive: [2] 0.081 | [1] 0.115 | [9] 0.037 | [11] -0.015 | [12] 0.042

SLC12A6 isoform 2 (UniProt Q9UHW9)
inactive: [15] 0.016 | [3] -0.01 | [4] 0.017 | [5] -0.018 | [6] 0.027 | [7] 0.063 | [8] -0.006 | [16] 0.122 | [17] 0.009 | [18] 0.053 | [19] -0.178 | [10] -0.021 | [13] 0.042 | [14] 0.057

STAR (UniProt P49675)
Sequence of UniProt P49675 (P49675 whole entry, looked up): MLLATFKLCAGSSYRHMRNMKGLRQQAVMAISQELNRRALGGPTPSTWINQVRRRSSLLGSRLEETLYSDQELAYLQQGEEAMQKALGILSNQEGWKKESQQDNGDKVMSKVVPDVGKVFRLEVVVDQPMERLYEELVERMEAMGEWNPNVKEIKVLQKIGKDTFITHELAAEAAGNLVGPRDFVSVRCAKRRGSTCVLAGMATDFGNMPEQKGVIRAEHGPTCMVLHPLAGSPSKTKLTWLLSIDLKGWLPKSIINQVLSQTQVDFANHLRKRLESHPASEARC
inactive: [3] -0.139 | [4] 0.02 | [5] 0.073 | [1] -0.027 | [6] -0.052 | [7] -0.049 | [8] -0.039 | [20] 0.02 | [18] 0.074 | [10] 0.008 | [11] 0.043 | [12] -0.03 | [13] 0.006 | [14] 0.061

SLU7 (UniProt O95391)
inactive: [2] -0.084 | [3] -0.013 | [4] -0.018 | [5] 0.045 | [1] -0.029 | [6] -0.015 | [7] 0 | [8] -0.031 | [20] -0.043 | [9] -0.07 | [18] 0.062 | [10] -0.004 | [11] -0.188 | [12] 0.166 | [13] 0.093 | [14] -0.027

SMARCA4 isoform 4 (UniProt P51532)
inactive: [15] 0.044 | [3] 0.051 | [4] -0.022 | [5] -0.337 | [1] 0.093 | [6] -0.018 | [7] -0.107 | [8] 0.192 | [16] 0.041 | [17] -0.047 | [18] 0.049 | [19] 0.043 | [10] -0.192 | [11] -0.086 | [12] 0.057 | [13] 0.119 | [14] 0.325

SLC25A36 (UniProt Q96CQ1)
Sequence of UniProt Q96CQ1 (Q96CQ1 whole entry, looked up): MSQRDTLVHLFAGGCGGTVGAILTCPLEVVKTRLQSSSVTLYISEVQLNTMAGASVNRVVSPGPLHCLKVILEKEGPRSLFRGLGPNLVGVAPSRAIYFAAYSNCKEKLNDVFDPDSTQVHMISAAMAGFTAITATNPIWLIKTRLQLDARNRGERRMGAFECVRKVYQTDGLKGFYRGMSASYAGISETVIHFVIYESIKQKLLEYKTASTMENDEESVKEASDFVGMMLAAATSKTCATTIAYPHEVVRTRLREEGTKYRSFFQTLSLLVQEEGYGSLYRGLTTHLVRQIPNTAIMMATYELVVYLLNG
inactive: [15] -0.012 | [3] 0.142 | [4] -0.048 | [5] 0.1 | [1] 0.044 | [6] -0.16 | [7] 0.011 | [8] 0.027 | [16] 0.013 | [20] -0.272 | [17] 0.007 | [18] 0.113 | [19] -0.045 | [10] 0.039 | [11] -0.016 | [12] 0.035 | [13] -0.001 | [14] -0.055

SPA17 (UniProt Q15506)
Sequence of UniProt Q15506 (Q15506 whole entry, looked up): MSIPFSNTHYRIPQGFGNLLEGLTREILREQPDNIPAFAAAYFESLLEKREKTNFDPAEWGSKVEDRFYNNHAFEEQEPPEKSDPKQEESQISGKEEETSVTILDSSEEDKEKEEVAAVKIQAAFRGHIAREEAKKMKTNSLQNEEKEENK
inactive: [2] 0.056 | [15] 0.028 | [3] 0.006 | [4] -0.098 | [6] 0.051 | [7] -0.053 | [8] 0.026 | [16] -0.058 | [20] -0.013 | [17] -0.004 | [9] 0.021 | [18] 0.005 | [19] 0.09 | [10] 0.022 | [12] 0.245 | [13] 0.004 | [14] 0.021
active: [11] -0.639

STK17B (UniProt O94768)
inactive: [3] 0.104 | [4] -0.004 | [5] 0.162 | [1] 0.054 | [6] -0.102 | [7] 0.147 | [8] 0.07 | [10] -0.451 | [13] -0.002 | [14] 0.057

SMPD2 (UniProt O60906)
Sequence of UniProt O60906 (O60906 whole entry, looked up): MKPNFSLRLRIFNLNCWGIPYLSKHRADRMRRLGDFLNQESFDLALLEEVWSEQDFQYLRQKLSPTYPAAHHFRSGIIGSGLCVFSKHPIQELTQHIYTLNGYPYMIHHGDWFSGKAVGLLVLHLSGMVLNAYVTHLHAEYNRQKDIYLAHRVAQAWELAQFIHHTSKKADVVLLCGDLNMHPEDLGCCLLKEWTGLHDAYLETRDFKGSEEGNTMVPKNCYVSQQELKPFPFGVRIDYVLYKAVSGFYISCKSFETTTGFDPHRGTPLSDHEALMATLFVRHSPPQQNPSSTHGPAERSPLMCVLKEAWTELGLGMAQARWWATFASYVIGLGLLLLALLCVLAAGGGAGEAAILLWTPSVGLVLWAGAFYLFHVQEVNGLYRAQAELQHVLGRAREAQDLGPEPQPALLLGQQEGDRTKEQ
inactive: [15] 0.01 | [3] -0.03 | [4] 0.067 | [5] 0.388 | [6] 0.077 | [8] -0.113 | [16] 0.058 | [17] 0.179 | [18] 0.051 | [19] 0.032 | [10] -0.017 | [11] -0.003 | [12] -0.104 | [13] 0.018

STK26 isoform 3 (UniProt Q9P289)
Sequence of UniProt Q9P289 (Q9P289 whole entry, looked up): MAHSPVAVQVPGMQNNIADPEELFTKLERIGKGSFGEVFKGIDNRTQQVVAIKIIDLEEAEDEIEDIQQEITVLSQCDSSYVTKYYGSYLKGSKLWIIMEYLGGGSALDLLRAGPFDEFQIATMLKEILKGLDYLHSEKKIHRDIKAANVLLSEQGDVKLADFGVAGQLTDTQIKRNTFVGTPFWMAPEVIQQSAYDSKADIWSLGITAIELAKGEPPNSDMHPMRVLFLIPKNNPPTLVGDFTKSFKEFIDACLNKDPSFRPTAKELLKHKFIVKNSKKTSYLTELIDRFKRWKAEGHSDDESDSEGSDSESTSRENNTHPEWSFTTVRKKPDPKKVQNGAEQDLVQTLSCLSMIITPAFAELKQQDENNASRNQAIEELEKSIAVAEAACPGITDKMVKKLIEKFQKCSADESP
inactive: [6] -0.157 | [7] -0.146 | [18] 0.189 | [13] -0.046 | [14] -0.119

SPAG1 (UniProt Q07617)
Sequence of UniProt Q07617 (Q07617 whole entry, looked up): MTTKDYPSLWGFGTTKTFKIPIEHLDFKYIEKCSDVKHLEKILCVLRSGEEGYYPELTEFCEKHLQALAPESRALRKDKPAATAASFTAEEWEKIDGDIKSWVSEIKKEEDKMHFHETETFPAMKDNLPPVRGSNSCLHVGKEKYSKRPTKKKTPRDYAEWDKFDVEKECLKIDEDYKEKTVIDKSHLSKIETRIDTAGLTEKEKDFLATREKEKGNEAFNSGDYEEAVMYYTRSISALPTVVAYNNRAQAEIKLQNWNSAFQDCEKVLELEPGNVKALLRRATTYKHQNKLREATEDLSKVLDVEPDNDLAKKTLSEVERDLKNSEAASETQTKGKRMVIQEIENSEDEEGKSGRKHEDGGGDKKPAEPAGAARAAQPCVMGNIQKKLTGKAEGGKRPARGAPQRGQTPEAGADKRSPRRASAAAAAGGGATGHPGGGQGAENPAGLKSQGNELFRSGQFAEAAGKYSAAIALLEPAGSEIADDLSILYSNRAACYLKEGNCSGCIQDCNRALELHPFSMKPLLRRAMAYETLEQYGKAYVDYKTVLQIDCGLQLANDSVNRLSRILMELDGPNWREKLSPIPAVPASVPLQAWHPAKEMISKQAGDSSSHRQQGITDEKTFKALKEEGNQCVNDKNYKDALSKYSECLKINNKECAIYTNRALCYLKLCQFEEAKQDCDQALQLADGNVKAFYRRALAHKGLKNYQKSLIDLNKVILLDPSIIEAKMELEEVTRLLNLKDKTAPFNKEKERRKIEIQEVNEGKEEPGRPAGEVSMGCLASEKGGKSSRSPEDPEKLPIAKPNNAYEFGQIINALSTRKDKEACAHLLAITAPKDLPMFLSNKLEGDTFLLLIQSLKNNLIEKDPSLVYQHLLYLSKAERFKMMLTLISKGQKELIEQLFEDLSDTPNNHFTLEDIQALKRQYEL
inactive: [2] 0.034 | [15] 0.282 | [3] -0.017 | [4] -0.17 | [7] 0.15 | [8] 0.079 | [16] -0.198 | [20] 0.041 | [17] 0.028 | [9] 0.018 | [19] -0.137 | [10] 0.083 | [14] -0.02

SNRPD2 (UniProt K7EJB5)
inactive: [15] -0.004 | [3] 0.142 | [4] -0.075 | [5] 0.014 | [1] 0.052 | [6] -0.022 | [7] -0.011 | [8] 0.069 | [16] -0.01 | [20] 0.061 | [17] -0.029 | [18] -0.085 | [19] 0.026 | [10] 0.112 | [13] -0.049 | [14] 0.112

TAF11 (UniProt Q15544)
inactive: [15] -0.013 | [3] 0.027 | [4] 0.008 | [1] 0.015 | [6] 0.115 | [7] 0.052 | [8] 0.072 | [16] -0.114 | [20] -0.055 | [17] 0.166 | [18] 0.14 | [19] 0.037 | [10] 0.086 | [11] -0.028 | [12] 0.086 | [13] -0.021 | [14] 0.026

STK38L (UniProt Q9Y2H1)
inactive: [3] -0.069 | [4] 0.021 | [5] -0.019 | [1] -0.024 | [6] -0.019 | [7] 0 | [8] 0.056 | [18] -0.105 | [10] -0.047 | [13] -0.058 | [14] -0.01

TARDBP (UniProt K7EN94)
inactive: [20] 0.008 | [18] -0.039

SLC22A18 (UniProt Q96BI1)
inactive: [2] 0.099 | [15] -0.047 | [5] 0.049 | [7] 0.02 | [16] 0.011 | [20] 0.026 | [17] 0.046 | [9] -0.059 | [18] 0.044 | [19] 0.08 | [11] 0.026 | [12] -0.032 | [14] 0.073

SLC39A13 (UniProt Q96H72)
inactive: [3] 0.004 | [4] -0.137 | [5] -0.003 | [8] 0.25 | [10] 0.035

SKP2 (UniProt Q13309)
inactive: [15] -0.137 | [3] 0.137 | [4] 0.045 | [5] 0.058 | [1] -0.041 | [6] 0.023 | [7] -0.097 | [8] -0.015 | [20] 0.417 | [17] 0.093 | [18] 0.193 | [19] 0.05 | [10] 0.025 | [11] 0.121 | [12] -0.008 | [13] -0.011 | [14] 0.032
active: [16] -0.576

SLC35A3 isoform 2 (UniProt Q9Y2D2)
Sequence of UniProt Q9Y2D2 (Q9Y2D2 whole entry, looked up): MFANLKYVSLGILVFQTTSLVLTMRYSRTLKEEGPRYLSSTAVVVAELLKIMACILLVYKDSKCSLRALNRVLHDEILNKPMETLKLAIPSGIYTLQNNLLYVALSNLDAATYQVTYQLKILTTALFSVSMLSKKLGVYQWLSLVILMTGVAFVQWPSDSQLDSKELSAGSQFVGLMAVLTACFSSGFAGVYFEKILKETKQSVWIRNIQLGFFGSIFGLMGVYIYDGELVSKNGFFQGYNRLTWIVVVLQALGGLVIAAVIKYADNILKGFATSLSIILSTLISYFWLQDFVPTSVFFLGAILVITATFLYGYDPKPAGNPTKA
active: [11] -1.1
inactive: [15] -0.034 | [3] -0.027 | [4] 0.234 | [5] -0.027 | [1] -0.133 | [7] 0.111 | [8] -0.025 | [16] 0.051 | [20] -0.024 | [17] -0.031 | [18] 0.056 | [19] 0.005 | [10] -0.374 | [12] 0.336 | [14] -0.026

TAF1B (UniProt Q53T94)
Sequence of UniProt Q53T94 (Q53T94 whole entry, looked up): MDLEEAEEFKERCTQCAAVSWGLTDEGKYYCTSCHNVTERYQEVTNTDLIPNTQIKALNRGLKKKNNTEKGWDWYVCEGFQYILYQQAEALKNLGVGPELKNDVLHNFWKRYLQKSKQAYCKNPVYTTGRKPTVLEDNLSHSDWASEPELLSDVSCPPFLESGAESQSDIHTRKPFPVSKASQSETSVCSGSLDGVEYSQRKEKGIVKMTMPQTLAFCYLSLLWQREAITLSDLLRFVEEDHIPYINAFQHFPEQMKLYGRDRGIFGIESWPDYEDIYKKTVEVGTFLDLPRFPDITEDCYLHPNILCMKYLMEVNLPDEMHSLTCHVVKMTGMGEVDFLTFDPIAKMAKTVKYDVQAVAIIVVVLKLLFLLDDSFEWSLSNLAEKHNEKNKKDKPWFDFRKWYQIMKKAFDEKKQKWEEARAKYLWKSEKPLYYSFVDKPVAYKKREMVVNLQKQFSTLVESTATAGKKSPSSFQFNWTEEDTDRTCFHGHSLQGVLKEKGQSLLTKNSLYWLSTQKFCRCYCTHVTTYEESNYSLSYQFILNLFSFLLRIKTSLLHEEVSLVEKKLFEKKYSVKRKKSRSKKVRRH
inactive: [2] -0.156 | [15] 0.095 | [3] 0.043 | [4] -0.112 | [1] 0.419 | [6] -0.101 | [7] 0.032 | [8] 0.006 | [16] 0.138 | [20] 0.397 | [17] -0.217 | [9] 0.11 | [18] -0.212 | [19] -0.057 | [10] -0.039 | [11] -0.12 | [12] 0.166 | [13] 0.045 | [14] 0.055

SHB (UniProt Q15464)
inactive: [15] -0.023 | [3] 0.023 | [4] -0.025 | [5] -0.009 | [6] -0.01 | [7] 0.023 | [8] -0.012 | [16] 0.05 | [17] -0.049 | [19] 0.072 | [10] 0.113 | [11] -0.125 | [12] -0.162 | [13] 0.003 | [14] -0.003

SIN3B (UniProt O75182)
Sequence of UniProt O75182 (O75182 whole entry, looked up): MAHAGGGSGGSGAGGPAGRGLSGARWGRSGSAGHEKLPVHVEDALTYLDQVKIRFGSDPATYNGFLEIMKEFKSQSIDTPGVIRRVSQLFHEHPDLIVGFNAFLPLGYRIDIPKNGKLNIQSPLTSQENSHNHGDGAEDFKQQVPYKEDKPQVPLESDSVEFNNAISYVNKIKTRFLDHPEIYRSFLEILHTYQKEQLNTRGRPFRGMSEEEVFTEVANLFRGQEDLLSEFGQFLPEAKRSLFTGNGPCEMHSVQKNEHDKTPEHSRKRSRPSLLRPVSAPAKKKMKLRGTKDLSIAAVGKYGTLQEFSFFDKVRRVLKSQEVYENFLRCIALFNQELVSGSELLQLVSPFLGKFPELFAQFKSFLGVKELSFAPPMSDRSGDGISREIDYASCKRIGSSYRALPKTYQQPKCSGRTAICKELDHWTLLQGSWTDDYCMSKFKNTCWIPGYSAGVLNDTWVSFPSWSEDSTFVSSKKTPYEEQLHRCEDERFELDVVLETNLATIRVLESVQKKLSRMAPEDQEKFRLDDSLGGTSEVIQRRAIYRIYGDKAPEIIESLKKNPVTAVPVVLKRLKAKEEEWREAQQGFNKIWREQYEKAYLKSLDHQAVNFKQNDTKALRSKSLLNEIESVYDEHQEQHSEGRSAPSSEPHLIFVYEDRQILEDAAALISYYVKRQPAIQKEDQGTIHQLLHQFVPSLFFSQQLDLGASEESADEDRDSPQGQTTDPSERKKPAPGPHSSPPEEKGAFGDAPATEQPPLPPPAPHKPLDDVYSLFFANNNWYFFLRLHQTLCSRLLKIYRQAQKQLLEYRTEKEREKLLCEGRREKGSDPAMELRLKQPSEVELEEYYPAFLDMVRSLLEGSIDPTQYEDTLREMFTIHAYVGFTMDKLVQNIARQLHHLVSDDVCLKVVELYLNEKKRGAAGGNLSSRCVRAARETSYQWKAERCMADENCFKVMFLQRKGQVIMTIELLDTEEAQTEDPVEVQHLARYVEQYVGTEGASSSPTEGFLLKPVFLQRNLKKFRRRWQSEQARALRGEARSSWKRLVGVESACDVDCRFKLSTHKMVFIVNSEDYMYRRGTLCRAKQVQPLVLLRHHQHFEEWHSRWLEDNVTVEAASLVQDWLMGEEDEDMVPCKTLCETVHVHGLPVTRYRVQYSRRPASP
inactive: [1] 0.19 | [7] 1.04 | [20] -0.042 | [18] -0.092 | [11] -0.061 | [12] 0.267 | [14] -0.099
